High-throughput results: PubChem BioAssay, several laboratories
Mtb bLac sens – beta-lactam sensitization of Mtb H37Rv; M. tuberculosis H37Rv growth with meropenem, percent inhibition; inhibition, % at 25 µM; 0.27% of 330,000 active; AID 434955; call rule not given here;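 note: growth measured after seven days incubation then overnight dye step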
FadD28 FP inh – inhibitors of Mycobacterium tuberculosis FadD28 bisubstrate binding. inhibition, % at 12.5 µM. 0.22% of 360,000 active. AID 588549. FadD28 bisubstrate probe binding, fluorescence polarization; in the data active = inhibition above about 8.5%, passing the limit was not always enough; inconclusive = no clear call, values can overlap the other calls
Rv3671c inh – inhibitors of M. tuberculosis serine protease Rv3671c; P9WHR9; inhibition, % at 5.96 µM; 0.048% of 320,000 active; in the data active = inhibition above about 38%;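 note: extracellular domain of Rv3671c used as enzyme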
Mtb FBA inh – inhibitors of M. tuberculosis fructose-bisphosphate aldolase. P9WQA3. purified M. tuberculosis FBA, fluorescence read-out. inhibition, % at 1 µM. 2.3% of 360,000 active. AID 588726; in the data active = inhibition above about 27%
Target sequence (P9WQA3 whole entry, looked up): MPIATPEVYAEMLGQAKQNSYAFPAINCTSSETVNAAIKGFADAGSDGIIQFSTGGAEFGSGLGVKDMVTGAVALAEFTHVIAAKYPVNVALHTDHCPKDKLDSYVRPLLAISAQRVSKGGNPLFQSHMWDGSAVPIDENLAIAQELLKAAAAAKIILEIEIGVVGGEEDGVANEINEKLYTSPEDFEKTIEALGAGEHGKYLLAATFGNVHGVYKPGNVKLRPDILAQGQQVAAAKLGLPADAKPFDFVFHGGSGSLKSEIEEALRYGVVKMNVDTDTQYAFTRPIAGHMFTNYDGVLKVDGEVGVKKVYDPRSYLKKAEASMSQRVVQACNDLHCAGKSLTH
UGM FP inh – Mtb UDP-galactopyranose mutase inhibition | P9WIQ1 | 0.06% of 320,000 active | purified UGM, fluorescence polarization probe displacement | inhibition, % at 10 µM | AID 504406; in the data active = inhibition above about 10%, passing the limit was not always enough; inconclusive = no clear call, values can overlap the other calls
Target sequence (P9WIQ1 whole entry, looked up): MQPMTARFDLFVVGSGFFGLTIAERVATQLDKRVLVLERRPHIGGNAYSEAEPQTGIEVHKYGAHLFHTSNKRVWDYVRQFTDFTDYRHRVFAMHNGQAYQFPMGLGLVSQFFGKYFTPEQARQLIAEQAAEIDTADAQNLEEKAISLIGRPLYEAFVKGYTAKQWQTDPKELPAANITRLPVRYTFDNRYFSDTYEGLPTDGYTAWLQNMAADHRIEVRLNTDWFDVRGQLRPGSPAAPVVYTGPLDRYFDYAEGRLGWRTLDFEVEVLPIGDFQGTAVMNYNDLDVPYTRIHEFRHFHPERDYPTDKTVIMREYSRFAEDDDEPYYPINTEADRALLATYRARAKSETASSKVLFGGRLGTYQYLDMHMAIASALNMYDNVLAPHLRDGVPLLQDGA
GDH-TPI inh – counter-screen for M. tuberculosis FBA inhibitors: GDH-TPI coupled enzymes; inhibition, % at 4.8 µM; GDH-TPI coupled enzyme counterscreen, NADH absorbance; 1.2% of 360,000 active; in the data active = inhibition above about 30%
Large screens that a line does not name were inactive. In the library only some 3.7% were active in any assay of this set; here they are far more common.

COc1ccccc1Oc1c(C)oc2c(CN3CCN(CCO)CC3)c(O)ccc2c1=O	none (no result: FadD28 FP inh, Mtb FBA inh, GDH-TPI inh)
COc1cc(/C=N/NC(=O)c2cc(C3CC3)[nH]n2)ccc1O	GDH-TPI inh 44
O=c1cc2oc3cc(O)c(O)cc3c(-c3ccccc3O)c-2cc1O	FadD28 FP inh 80.9 (no result: Mtb bLac sens, Rv3671c inh, UGM FP inh)
CC(NC(=O)c1ccc(NS(C)(=O)=O)cc1)c1ccccc1 (stereo not drawn)	none
Cc1ccc(SCCC(=O)OC(C)C(=O)Nc2ccccc2)cc1 (stereo not drawn)	none
N#C/C(=N/Nc1ccccc1F)C(=N)N1CCOCC1	GDH-TPI inh 32
Cc1ccc(S(=O)(=O)c2cc3c(=O)n4ccccc4nc3n(C)c2=N)cc1C	none
CCN(CC)CCC(=O)N1C/C(=C/c2ccccc2)C(=O)/C(=C\c2ccccc2)C1	none (no result: Mtb bLac sens, Rv3671c inh, UGM FP inh)
CCOC(=O)C1=CNS(=O)(=O)NC1c1ccc(C(=O)OC)cc1 (stereo not drawn)	none (no result: Mtb bLac sens, Rv3671c inh, UGM FP inh)
Cc1cc(C)cc(CC(=O)N2CCC2(C)C(=O)NS(=O)(=O)c2ccccc2Cl)c1 (stereo not drawn)	none (no result: Mtb bLac sens, Rv3671c inh, UGM FP inh)
Cc1noc(C)c1S(=O)(=O)N1CCN(c2ccc(Cl)cc2)CC1	none
COc1cc(/C=N/NC(=O)c2nc(-c3ccccc3)n(-c3ccccc3)n2)ccc1O	none
Cc1ccc(Cn2ccc(NC(=O)c3cc(-c4ccc(Cl)cc4)on3)n2)cc1	none
CCCCOc1ccc(/C=N/NC(=S)Nc2cccc(C)c2C)cc1	none
COc1ccc(CCNc2oc(-c3ccccc3OC)nc2C#N)cc1	Mtb FBA inh active
COc1ccc(/C=N/Nc2nnc(-c3ccccc3)c(=O)[nH]2)cc1	GDH-TPI inh 35.4
CC(/C=C1\SC(=O)N(CC(=O)Nc2cccc(O)c2)C1=O)=C\c1ccccc1	GDH-TPI inh 32.9
CC(C)Cc1[nH]c(=O)c(C#N)c2c1COC(C)(C)C2	GDH-TPI inh 31
Cc1ccc(C(=O)N/C(=C\c2ccc(-c3cc(Cl)ccc3Cl)o2)C(=O)NCc2cccnc2)cc1	GDH-TPI inh 40
O=C(Nc1nccs1)c1ccc(-c2ccc(F)c(Cl)c2)o1	none
CCCOC(=O)c1ccc(NC(=O)c2cc(OC)c(OC)c(OC)c2Br)cc1	FadD28 FP inh 13
O=C(N/N=C/c1ccc(Br)s1)c1ccccc1[N+](=O)[O-]	GDH-TPI inh 37.7
CC(=O)Nc1ccc(S(=O)(=O)Nc2nc3ccccc3nc2N2CCCCCC2)cc1	GDH-TPI inh 33
Cc1nn(-c2ccccc2)c2sc(-c3nnc(SCC(=O)O)o3)cc12	Mtb FBA inh 101
CN(C)c1ccc(C(=O)N=c2sccn2C)cc1[N+](=O)[O-]	GDH-TPI inh 38
O=C1CC2(CCN(C(=O)COc3ccccc3)CC2)Oc2ccccc21	none
CCOc1ccc(NC(=O)c2ccc3[nH]c(=O)c(=O)[nH]c3c2)cc1	GDH-TPI inh 32
Cc1ccc(S(=O)(=O)N2C[C@@H]3CCCC[C@@H]3[C@@H](C)[C@H]2CC(=O)c2ccccc2)cc1	none (no result: Mtb bLac sens, Rv3671c inh, UGM FP inh)
O=C1c2ccccc2C(=O)c2c1cccc2N1CCCC1	none
Cc1cc2cc3c(cc2nc1SCC(=O)O)OCCO3	GDH-TPI inh 33.3
N=c1c2c(-c3ccccc3)c(-c3ccccc3)n(Cc3ccco3)c2ncn1CCCN1CCOCC1	FadD28 FP inh 8.8
Cc1noc(/C=C/N(C)C)c1S(=O)(=O)N1CCCC(C(=O)NCCC2=CCCCC2)C1 (stereo not drawn)	GDH-TPI inh 46
O=C(Cc1cc(=O)oc2cc(O)ccc12)NCC1CCC(C(=O)O)CC1 (stereo not drawn)	Mtb FBA inh active
CCOC(=O)c1ccc(NC(=O)c2nc[nH]c2C(=O)N(C)CCO)cc1	none (no result: Mtb bLac sens, Rv3671c inh, UGM FP inh)
CCc1nc(C)c(C(=O)N2CCCC(C(=O)Nc3cccc(-c4cccc(C)c4)c3)C2)o1 (stereo not drawn)	none
COc1ccc2sc(-c3ccc(S(C)(=O)=O)cc3)c(C(=O)NCCCN3CCCC3=O)c2c1	GDH-TPI inh 32 (no result: UGM FP inh)
CC1(C)CC(=O)C2=C(C1)NC1=C(C(=O)c3ccccc31)C2c1cc([N+](=O)[O-])ccc1O (stereo not drawn)	FadD28 FP inh 21
COC(=O)Cc1cc(=O)oc2cc(OC)ccc12	Mtb FBA inh 119
O=c1[nH]c(=O)n(CCCc2ccccc2)cc1-c1ccccc1	none (no result: Mtb bLac sens, Rv3671c inh, UGM FP inh)
Cc1ccsc1/C=N/NC(=O)c1ccc2c(c1)OCCO2	GDH-TPI inh 34
CN(C)C(=O)c1ccc(N=Nc2c(O)c3ccccc3[nH]c2=O)cc1	none (no result: Mtb bLac sens, Rv3671c inh, UGM FP inh)
COc1ccccc1-c1coc2c(CN3CCCCC3C)c(O)ccc2c1=O (stereo not drawn)	Mtb FBA inh 135
CCN(CCn1cccn1)C(=O)CC1C(=O)NCCN1CCc1ccccc1 (stereo not drawn)	Mtb bLac sens inconclusive
O=C(Nc1cccc(-c2csc(Nc3ccc(Cl)cc3)n2)c1)c1cc([N+](=O)[O-])cc(C(F)(F)F)c1	GDH-TPI inh 41
CC(CNC(=O)CC[C@H]1O[C@@H](n2cnc3c(NC(=O)c4ccccc4)ncnc32)[C@H](O)[C@@H]1O)c1ccccc1 (stereo partly drawn)	none (no result: Mtb bLac sens, Rv3671c inh, UGM FP inh, GDH-TPI inh)
Cc1cccc(NC(=O)CN2C(=O)N/C(=C/c3cc(C)n(C(C)C)c3C)C2=O)c1	FadD28 FP inh 42
CCOP(=O)(Nc1cccc2oc(=O)c3ccccc3c12)OCC	Mtb FBA inh 116.3 (no result: Mtb bLac sens, Rv3671c inh, UGM FP inh)
COCCNC(=O)C1CCN(S(=O)(=O)c2c(C)noc2/C=C/c2cccs2)CC1	GDH-TPI inh 39.2
COc1ccc(-c2cc(C(=O)N/N=C/c3ccc4c(c3)OCO4)c3ccccc3n2)c(OC)c1	none
CCCc1nnc(NC(=O)CCC(=O)N2CCN(Cc3ccc(Cl)cc3)CC2)s1	none
COCCNc1nc2cc(-c3ccccc3OC)sc2c(=O)n1C	none (no result: Mtb bLac sens, Rv3671c inh, UGM FP inh)
COc1cc(C(=O)C(O)c2ccc(O)c(OC)c2)ccc1O (stereo not drawn)	none (no result: Mtb bLac sens, Rv3671c inh, UGM FP inh)
CCCn1c(=N)c(C(=O)NC2CCCC2)cc2c(=O)n3cccc(C)c3nc21	Mtb FBA inh active
CCOc1ccccc1OCC(=O)Nc1nc2ccccc2[nH]1	none
O=C(CSc1ccccc1)Nc1ccc(-c2nc3ccccc3[nH]2)cc1	none
COc1ccc2c(c1)[nH]c1c(=O)n(/N=C/c3ccc(OC)c(CN4CCCC4)c3)cnc12	GDH-TPI inh 54
CC(=O)c1ccc(N2CCN(C(=O)c3nn(C)c4c3CS(=O)(=O)c3ccccc3-4)CC2)cc1	GDH-TPI inh 41
N=c1c(S(=O)(=O)c2ccccc2)cc2c(=O)n3ccccc3nc2n1C1CCCC1	none
Cc1cc(Cl)c2oc(C(=O)N(C)CC3CCOCC3)c(C)c2c1	none
Nc1c(Cl)ncnc1N/N=C/c1ccc(O)cc1	GDH-TPI inh 42
CC(C)(C)C(=O)CSc1ncccn1	none
Cc1cccc(C(=O)NNC(=O)c2ccc(NS(=O)(=O)c3cccs3)cc2)c1C	FadD28 FP inh 13
COC(=O)c1nn(-c2ccc3c(c2)OCO3)cc1O	none
CCc1cc(=O)oc2cc(C)cc(OCC(=O)NC(Cc3c[nH]c4ccc(O)cc34)C(=O)O)c12 (stereo not drawn)	none
